hcDAF12 agonist – H. contortus DAF-12 activation, primary screen; HEK293 hcDAF-12 lit1-tk-luc reporter, luminescence; 0% DMSO, 100% Δ7-dafachronic acid; activation, % at 6.8 µM; 370,000 compounds, 1.4% hits; AID 652067;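 active = activation above the mean of all tested compounds plus 3 SD, cut at about 5.5% in these data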;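 note: 100% = response to 3 µM Δ7-dafachronic acid high control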
AHR act – human AHR activation. P35869. AHR-responsive luciferase reporter cells, luminescence. activation, % at 5 µM. 320,000 compounds, 2.5% hits. AID 2796; in the data active = activation above about 47%;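 note: 0% = vehicle wells and 100% = reference agonist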
ssDAF12 agonist – activators of S. stercoralis DAF-12 nuclear receptor. HEK293 ssDAF-12/GRIP1 lit1-tk-luc reporter, luminescence; % of 3 µM dafachronic acid response. activation, % at 6.8 µM. 370,000 compounds, 1% hits;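 active = activation above the mean over all tested compounds plus 3 SD, cut at about 0.9% in these data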;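 note: 0% = DMSO-only wells and 100% = 3 µM delta7-dafachronic acid wells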
hgDAF-12 ag – hgDAF-12 agonism, primary luciferase screen | HEK293 GAL4-hgDAF12 UAS-luciferase reporter, agonist luminescence; normalized to butyrate control | activation, % at 6.8 µM | 370,000 compounds, 1.8% hits | AID 687014;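 active = activation above a cutoff set at the mean of all screened compounds plus 3 SD, cut at about 10% in these data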;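 note: 0% = DMSO wells and 100% = sodium butyrate wells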
DAX1 inh-1 – inhibitors of DAX1 repression of SF-1 activated StAR promoter. HEK293T StAR-luciferase reporter, SF-1/DAX-1 repression relief. inhibition, % at 6.8 µM. AID 652010. 370,000 compounds, 1.1% hits;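 active = inhibition above the mean over all tested compounds plus 3 SD, cut at about 3.6% in these data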;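 note: 0% = DAX-1 cells with DMSO and 100% = cells lacking DAX-1 with DMSO; higher inhibition means more luminescence from relief of DAX-1 repression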
DAX1 inh-2 – NR0B1 (DAX1) inhibition; 340,000 compounds, 0.99% hits; P51843; AID 504766; inhibition, % at 6.75 µM; HEK293 Gal4-DAX1 luciferase reporter, luminescence;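 active = inhibition above the mean over all tested compounds plus 3 SD, cut at about 4.2% in these data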;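 note: 0% = DAX1-transfected cells with DMSO and 100% = empty-vector control cells with DMSO; inhibition shows as a rise in luminescence from relieved DAX1 repression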
Target sequence (P51843 207-470 limits assumed): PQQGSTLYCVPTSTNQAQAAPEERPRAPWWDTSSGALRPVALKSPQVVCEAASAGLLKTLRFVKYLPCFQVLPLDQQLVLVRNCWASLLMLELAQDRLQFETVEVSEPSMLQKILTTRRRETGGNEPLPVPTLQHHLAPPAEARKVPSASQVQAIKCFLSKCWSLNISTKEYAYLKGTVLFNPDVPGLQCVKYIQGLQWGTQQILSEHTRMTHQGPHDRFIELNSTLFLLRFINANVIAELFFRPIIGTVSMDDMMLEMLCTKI
hgDAF12 conf – confirmation of H. glycines DAF-12 agonists. shares compounds with hgDAF-12 ag. HEK293 GAL4-hgDAF12 luciferase reporter, agonist mode; percent of butyrate response. activation, % at 6.8 µM. 3,300 compounds, 80% hits. AID 743050;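 active = mean activation over triplicate wells above the hit cutoff derived from the earlier primary screen, cut at about 11% in these data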;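 note: 0% = DMSO low control and 100% = 2 mM sodium butyrate high control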
LXRb DAF12 ctr – LXR-beta agonism as DAF-12 counter-screen; shares compounds with hgDAF-12 ag; HEK293 Gal4-LXR luciferase reporter, 24 h; activation, % at 6.8 µM; 3,300 tested, under 10 active; AID 743051;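 active = mean activation of the triplicate above a set limit carried over from the primary screen, none filed active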
Target sequence (P55055 whole entry, looked up, the tested form may be a part): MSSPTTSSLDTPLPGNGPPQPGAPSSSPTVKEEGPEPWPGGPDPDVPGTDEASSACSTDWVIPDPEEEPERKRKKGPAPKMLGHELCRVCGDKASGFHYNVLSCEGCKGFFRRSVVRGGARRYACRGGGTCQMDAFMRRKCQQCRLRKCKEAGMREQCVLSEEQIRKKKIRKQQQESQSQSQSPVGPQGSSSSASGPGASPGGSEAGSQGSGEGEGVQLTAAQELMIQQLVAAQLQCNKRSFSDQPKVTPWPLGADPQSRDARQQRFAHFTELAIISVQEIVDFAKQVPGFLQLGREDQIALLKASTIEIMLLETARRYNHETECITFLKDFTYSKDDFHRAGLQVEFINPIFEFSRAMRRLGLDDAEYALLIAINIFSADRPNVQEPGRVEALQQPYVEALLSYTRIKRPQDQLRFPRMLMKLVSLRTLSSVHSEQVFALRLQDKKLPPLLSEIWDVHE
Active calls of the source: *; · = no result given. This is a sample that favours compounds with a hit; in the whole collection about 5.7% have one here.

SMILES | hcDAF12 agonist | AHR act | ssDAF12 agonist | hgDAF-12 ag | DAX1 inh-1 | DAX1 inh-2 | hgDAF12 conf | LXRb DAF12 ctr
Nc1ccc2cc3ccc(N)cc3nc2c1 | 32.3* | · | 1.7* | 27.5* | -1.8 | · | 5.7 | 0.2
CC(C)Cn1c(SC(C)C(=O)NCC2CCCO2)nc2ccc(Cl)cc2c1=O (configuration not stated) | -0.6 | -0.1 | 0.1 | -1.1 | 2.8 | 1.9 | · | ·
Cc1noc(C)c1NC(=O)N(C)C[C@@H]1OCc2cnnn2CCCC(=O)N([C@@H](C)CO)C[C@H]1C | 1.4 | · | -0.4 | 4.4 | -0.2 | 1.2 | · | ·
Clc1ccccc1-c1nnc(-c2ccccc2Cl)o1 | 4.9 | 17.5 | -0.6 | 14.8* | 3.5 | 1.8 | 17.2* | 0.6
Cc1nc2cc(NCc3nc4ccccc4n3Cc3ccccc3)ccc2n1C | 1.6 | 27.0 | 0.0 | 4.3 | 3.2 | -1.1 | · | ·
Cc1sc(NC(=O)c2ccccc2)c(C#N)c1-c1ccccc1 | 2.1 | 18.6 | 0.2 | 15.7* | 2.3 | 2.2 | 11.7* | 0.5
Cc1ccc(CN2CCN(CC(C)C)C(CCO)C2)s1 (configuration not stated) | 3.8 | 4.8 | 0.1 | 15.1* | 0.2 | 3.4 | 10.1 | 0.3
c1ccc(CSC2=NNC(c3ccccn3)S2)cc1 (configuration not stated) | -0.6 | -3.3 | -1.8 | -0.2 | -1.0 | -0.8 | · | ·
C/C(=N\Nc1nncc2ccccc12)c1ccc(OCC(=O)N(C)C)cc1 | 4.9 | -1.4 | -0.2 | 16.2* | 2.1 | 1.1 | 3.9 | 0.2
CCC(=O)Nc1cccc(NC(=S)NC(=O)c2ccc(C)cc2)c1 | 2.9 | 24.3 | -0.6 | 13.6* | 3.8* | 4.8* | 16.1* | 0.8
c1ccc(-c2nn3cnnc3c3ccccc23)cc1 | -1.4 | 2.5 | -1.2 | -1.2 | -1.2 | 1.3 | · | ·
CCCNC(=O)c1oc2ccc3c(c2c1C)C(=O)CC(C)(C)O3 | 2.6 | 14.8 | 0.5 | 15.6* | 2.6 | 0.0 | 12.5* | 0.6
Cc1nn(-c2ccccc2)c(/N=C/c2ccccc2O)c1-c1ccccc1 | 1.6 | 3.7 | 0.0 | 15.2* | 2.6 | 1.8 | 11.4* | 0.3
Cn1c(O)c(N=NC(=O)c2cc(-c3cccs3)nc3ccccc23)c2ccccc21 | 2.5 | 17.2 | -0.5 | 0.2 | 0.0 | -1.3 | · | ·
O=C(CO)N/N=C/c1ccc(Cl)cc1 | -1.9 | -2.2 | -0.9 | 0.2 | 0.1 | 0.7 | · | ·
O=C(Nc1ccccc1)O/N=C(\c1ccccc1)c1ccccn1 | -0.1 | 3.5 | -1.1 | 15.8* | 0.6 | -0.1 | 1.6 | 0.1
Cn1cccc1C(=O)N/N=C/c1c(Cl)cccc1Cl | 5.9* | 7.0 | 0.6 | 13.4* | 2.4 | 3.3 | 12.1* | 0.5
Fc1cccc(Cl)c1CN1CCN(c2nc3ccccc3s2)CC1 | 5.5 | · | 0.5 | 13.4* | 2.6 | 3.6 | 10.8* | 0.4
COc1ccc(NC(=O)CCN2CCCC(C)C2)cc1 (configuration not stated) | -0.9 | 2.4 | -1.3 | -2.0 | -0.1 | -0.3 | · | ·
CCCNC(=O)c1ccc2c(c1)S(=O)(=O)c1ccccc1C2=O | -1.4 | 5.6 | -0.9 | -1.1 | 0.1 | -0.3 | · | ·
Cc1cc(C)nc(NS(=O)(=O)c2ccc(Br)s2)c1 | -0.4 | -1.4 | -1.1 | -2.4 | -0.6 | 0.7 | · | ·
Cc1ccccc1NC(=O)c1cc2ccccn2n1 | 6.0* | 14.2 | 0.9 | 19.4* | 3.3 | 1.9 | 13.2* | 0.8
Cc1ccc(OCc2nc3ccccc3[nH]2)cc1 | 6.0* | -7.0 | -0.3 | 15.5* | 4.2* | 0.1 | 12.8* | 0.7
CC(=O)Nc1cccc(C(=O)N/N=C/c2ccccc2F)c1 | 5.3 | 46.9 | 0.9 | 13.9* | 3.7* | 2.6 | 20.1* | 0.6
N#C/C(=C\c1ccc(N2CCOCC2)cc1)c1ccccc1 | 6.1* | -3.4 | 0.4 | 21.3* | 1.5 | 2.0 | 17.2* | 1.0
SMILES | hcDAF12 agonist | AHR act | ssDAF12 agonist | hgDAF-12 ag | DAX1 inh-1 | DAX1 inh-2 | hgDAF12 conf | LXRb DAF12 ctr
CCc1sc(C(=O)NCc2cc(C)n(C)n2)cc1Br | -3.0 | 11.2 | -1.5 | -3.1 | -0.7 | -1.0 | · | ·
CCOC(=O)c1sc(NC(=O)Nc2ccc(F)cc2)nc1C | 4.2 | -4.4 | -0.5 | 17.3* | 3.7* | 2.0 | 22.6* | 1.0
O=C(Cc1nn[nH]n1)Nc1ccc(F)cc1F | 0.9 | 0.7 | -1.7 | -1.5 | -0.6 | · | · | ·
O=C1CCc2cc(S(=O)(=O)Nc3ccccc3F)ccc2N1 | 0.2 | -0.6 | -1.9 | 25.2* | -0.3 | -0.3 | 0.1 | 0.0
CC1CCCC(C)N1C(=O)c1cc(-c2ccco2)on1 (configuration not stated) | -0.1 | -4.1 | 0.7 | -1.2 | 0.4 | -0.4 | · | ·
CSc1ccccc1OCc1cc(C(=O)NCCc2nc(C)cc(C)n2)no1 | 1.9 | · | -0.9 | 2.9 | 0.1 | -0.1 | · | ·
S=c1[nH]nc(-c2ccc3c(c2)OCO3)n1-c1ccccc1 | 1.4 | -0.5 | -1.1 | -3.1 | -0.2 | 0.3 | · | ·
Cc1ccc(O)c(N=Cc2sc3ccccc3c2Cl)c1 | 3.2 | 30.1 | -0.2 | -4.2 | 0.2 | 0.6 | · | ·
Nc1ccccc1NC1=CC(=O)CC(c2ccco2)C1 (configuration not stated) | 4.1 | 6.4 | 0.7 | 13.4* | 1.6 | 2.2 | -0.2 | 0.0
COC(=O)[C@H](Cc1c[nH]c2ccccc12)NC(=O)Cc1c[nH]c2ccccc12 | 1.2 | 16.1 | -0.8 | 1.5 | -0.4 | 1.3 | · | ·
Cc1ccc(-c2nnc3n2N=C(c2ccc(Br)cc2)CS3)cc1 | -1.3 | 6.5 | -1.6 | -3.1 | -0.5 | 0.7 | · | ·
CCNc1ccc(C(=O)N/N=C/c2c(C)nn(-c3ccccc3)c2N2CCCC2)cc1[N+](=O)[O-] | -1.2 | -0.3 | -1.2 | 0.5 | -0.3 | 1.9 | · | ·
CC(=Nc1ccc(C)cc1C)c1sc2ccccc2c1O | 5.7* | 6.0 | 1.9* | 21.0* | 4.2* | 5.8* | 24.1* | 1.3
CSc1nsc(SCC(=O)Nc2ccc(C(C)=O)cc2)n1 | 12.5* | 25.9 | 1.0* | 14.1* | 2.5 | 3.4 | 21.1* | 1.2
c1cncc(-c2nc(NCCCN3CCOCC3)c3c4c(sc3n2)CCC4)c1 | 2.1 | 39.0 | -0.9 | 3.4 | 0.7 | 1.4 | · | ·
NC(=O)CCCCC(=O)OCCCc1cccs1 | -1.5 | -0.2 | -1.4 | 6.5 | -0.1 | -0.3 | · | ·
Cc1ccc(NC(=O)Nc2ccc(F)cc2)cc1Cl | 1.9 | 3.1 | -0.1 | 14.5* | -0.1 | 0.1 | 11.5* | 0.4
CCCCNc1ncnc2c1cnn2-c1ccccc1 | 3.1 | -2.1 | 0.1 | 20.2* | -0.2 | -1.3 | 16.6* | 0.8
O=C(Nc1ccccc1)c1ccc(=O)n(Cc2cccc(Cl)c2)c1 | 0.1 | 21.2 | -1.9 | -3.5 | -0.7 | -2.9 | · | ·
